Source: PubChem BioAssay (Tox21)
Results filed as inconclusive are left out. The source made the active and inactive calls. Calls follow the shape of the dose curve; as a rule, active = well fitted curve in the direction sought with a large enough effect in the repeat runs; inconclusive = weak or mixed curves; inactive = no such curve, though single readings can be large; an effect the other way counts as inactive or inconclusive.

test: qHTS assay to identify small molecule antagonists of the TGF-beta/Smad signaling pathway - cell viability counter screen (AID 1346824); settings: SBE-bla HEK293T viability, CellTiter-Glo luminescence; series mostly up to 76.8 µM; viability change, negative = cytotoxic: at the top concentration; also: nearly all actives have a fitted effect of over 50% in size
In short: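 Cytotoxicity counter-screen run in the same wells as the beta-lactamase Smad reporter read: CellTiter-Glo luminescence after 30 min at room temperature. HEK 293T SBE-bla cells had 5 hr compound exposure at 37 C with TGF-beta1 (0.25 ng/mL stock).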
% is scaled to controls: 0 for no effect and ±100 for the full control effect.

Compound	viability change, negative = cytotoxic	outcome
CC(CCc1ccc2c(c1)OCO2)NN (stereo not given)	-7.52% [at 35.3 µM] (inactive)	
CC(C)c1nnc2ccc(-c3ocnc3-c3cc(F)ccc3F)cn12	-0.305% (inactive)	
OC/C(Br)=C(\Br)CO	-8.83% (inactive)	
CN1CCCN=C1/C=C/c1cccs1	8.37% [at 35.3 µM] (inactive)	
CC1(C)C(=O)N(Br)C(=O)N1Cl	-0.136% (inactive)	
O=C(O)c1cccc(O)c1	-2.38% (inactive)	
NC(=O)Nc1ccc(Cl)cc1	9.85% (inactive)	
CCCCCCOC(=O)C(C)C	6.69% (inactive)	
CCCCCCCCCCCC[N+](C)(C)CCCS(=O)(=O)[O-]	2.51% (inactive)	
CCCOCCOCCO	2.36% (inactive)	
Cc1cc(O)c2c(O)c3c(O)cccc3cc2c1	-0.881% [at 35.3 µM] (inactive)	
Cn1c(=O)c2c(ncn2CC(=O)O)n(C)c1=O	-0.833% [at 35.3 µM] (inactive)	
CC#N	10.1% (inactive)	
CO[C@H]1O[C@H](CO)[C@@H](O)[C@H](O)[C@H]1O	4.43% (inactive)	
CCOC(=O)C(C)Oc1ccc(Oc2nc3ccc(Cl)cc3o2)cc1 (stereo not given)	0.207% (inactive)	
Cc1oncc1C(=O)Nc1ccc(C(F)(F)F)cc1		inactive
CC1CN(c2cc3c(cc2F)c(=O)c(C(=O)O)cn3-c2ccc(F)cc2F)CCN1 (stereo not given)	-5.24% [at 6.97 µM] (inactive)	
COC(OC)(C(=O)c1ccccc1)c1ccccc1	4.05% (inactive)	

Compound	viability change, negative = cytotoxic	outcome
O=c1[nH]c2ccc(S(=O)CCN3CCC(Cc4ccc(F)cc4)CC3)cc2o1 (stereo not given)	2.93% (inactive)	
Cc1nc2ccccc2s1	7.89% (inactive)	
CCOCCn1c(C2CCN(CCc3ccc(C(C)(C)C(=O)O)cc3)CC2)nc2ccccc21	1.89% [at 35.3 µM] (inactive)	
CC(=O)Nc1ccc(N)cc1	9.29% (inactive)	
CCC(=O)OC/C=C/c1ccccc1		inactive
CN1CCN(c2c(F)cc3c(=O)c(C(=O)O)cn4c3c2OCN4C)CC1	1.7% [at 15.8 µM] (inactive)	
CCC(C)=O	-2.71% (inactive)	
O=S(=O)(c1ccccc1)c1ccc(Cl)cc1	-6.86% (inactive)	
O=C(CCC1CCN(Cc2ccccc2)CC1)c1ccc2c(c1)NCCCC2	0.253% [at 35.3 µM] (inactive)	
CCn1nc(C)c2c1C(=O)NCC(c1ccc(O)cc1)=N2	10.5% (inactive)	
CCc1nn(CCCN2CCN(c3cccc(Cl)c3)CC2)c(=O)n1CCOc1ccccc1	-24.3% [at 35.3 µM] (inactive)	
C[Si](NC1CCCCC1)(NC1CCCCC1)NC1CCCCC1	-20.6% (inactive)	
CC(C)(C)C(=O)C(Oc1ccc(Cl)cc1)n1ccnc1 (stereo not given)	3.29% [at 35.3 µM] (inactive)	
Cc1cc2nc3ccc(=[N+](C)C)cc-3sc2cc1N	-5.24% [at 35.3 µM] (inactive)	
Nc1nc(Cl)nc2c1ncn2[C@@H]1O[C@H](CO)[C@@H](O)[C@@H]1F	13.6% [at 35.3 µM] (inactive)	
CCOc1cc(N)c(Cl)cc1C(=O)NCC1CN(Cc2ccc(F)cc2)CCO1 (stereo not given)	10.6% [at 35.3 µM] (inactive)	
Cc1cc(OI)c(C(C)C)cc1-c1cc(C(C)C)c(OI)cc1C	0.804% [at 35.3 µM] (inactive)	

test: qHTS assay to identify small molecule agonists of the TGF-beta/Smad signaling pathway - cell viability counter screen (AID 1346829); settings: SBE-bla HEK293T viability, CellTiter-Glo luminescence, 5 h; series mostly up to 76.8 µM; activity change, negative = cytotoxicity: at the top concentration; also: top concentration of the series differs between compounds; nearly all actives have a fitted effect of over 45% in size
In short: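 Luminescence from CellTiter-Glo, read after a 30 min room-temperature incubation, gives cell viability of SBE-bla HEK 293T cells treated 5 hr with compounds at 37 C.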

Compound	activity change, negative = cytotoxicity	outcome
CC(CCc1ccc2c(c1)OCO2)NN (stereo not given)	-2.17% [at 35.3 µM] (inactive)	
CC(C)c1nnc2ccc(-c3ocnc3-c3cc(F)ccc3F)cn12	-0.951% (inactive)	
Cc1cc(S(=O)(=O)O)ccc1N=Nc1c(O)ccc2ccccc12	-7.36% (inactive)	
OC/C(Br)=C(\Br)CO	4.18% (inactive)	
CN1CCCN=C1/C=C/c1cccs1	-2.17% [at 35.3 µM] (inactive)	
CC1(C)C(=O)N(Br)C(=O)N1Cl	3.7% (inactive)	
CCC(C(=O)OCCOCCN(CC)CC)c1ccccc1 (stereo not given)	6.31% [at 35.3 µM] (inactive)	
O=C(O)c1cccc(O)c1	1.83% (inactive)	
NC(=O)Nc1ccc(Cl)cc1	8.6% (inactive)	
O=C(O)c1ccc(CO)o1	-8.86% (inactive)	
CCCCCCOC(=O)C(C)C	-2.5% (inactive)	
CCCCCCCCCCCC[N+](C)(C)CCCS(=O)(=O)[O-]	11.3% (inactive)	
CCCOCCOCCO	1.57% (inactive)	
Cc1cc(O)c2c(O)c3c(O)cccc3cc2c1	11.9% [at 35.3 µM] (inactive)	
Cn1c(=O)c2c(ncn2CC(=O)O)n(C)c1=O	8.25% [at 35.3 µM] (inactive)	
CC#N	17.1% (inactive)	
CO[C@H]1O[C@H](CO)[C@@H](O)[C@H](O)[C@H]1O	11% (inactive)	
CCOC(=O)C(C)Oc1ccc(Oc2nc3ccc(Cl)cc3o2)cc1 (stereo not given)	-5.53% (inactive)	
Cc1oncc1C(=O)Nc1ccc(C(F)(F)F)cc1		inactive
CC1CN(c2cc3c(cc2F)c(=O)c(C(=O)O)cn3-c2ccc(F)cc2F)CCN1 (stereo not given)	5.65% [at 6.97 µM] (inactive)	

Compound	activity change, negative = cytotoxicity	outcome
COC(OC)(C(=O)c1ccccc1)c1ccccc1	-3.22% (inactive)	
O=c1[nH]c2ccc(S(=O)CCN3CCC(Cc4ccc(F)cc4)CC3)cc2o1 (stereo not given)	0.259% (inactive)	
Cc1nc2ccccc2s1	7.18% (inactive)	
CCOCCn1c(C2CCN(CCc3ccc(C(C)(C)C(=O)O)cc3)CC2)nc2ccccc21	3.77% [at 35.3 µM] (inactive)	
CC(=O)Nc1ccc(N)cc1	-2.29% (inactive)	
CCC(=O)OC/C=C/c1ccccc1		inactive
CN1CCN(c2c(F)cc3c(=O)c(C(=O)O)cn4c3c2OCN4C)CC1	-7.56% [at 15.8 µM] (inactive)	
CCC(C)=O	0.833% (inactive)	
O=S(=O)(c1ccccc1)c1ccc(Cl)cc1	-4.6% (inactive)	
O=C(CCC1CCN(Cc2ccccc2)CC1)c1ccc2c(c1)NCCCC2	-4.49% [at 35.3 µM] (inactive)	
CCn1nc(C)c2c1C(=O)NCC(c1ccc(O)cc1)=N2	1.06% (inactive)	
CCc1nn(CCCN2CCN(c3cccc(Cl)c3)CC2)c(=O)n1CCOc1ccccc1	-1.85% [at 35.3 µM] (inactive)	
C[Si](NC1CCCCC1)(NC1CCCCC1)NC1CCCCC1	14.2% (inactive)	
CC(C)(C)C(=O)C(Oc1ccc(Cl)cc1)n1ccnc1 (stereo not given)	2.71% [at 35.3 µM] (inactive)	
Cc1cc2nc3ccc(=[N+](C)C)cc-3sc2cc1N	-3.51% [at 35.3 µM] (inactive)	
CN(C)C(=O)Nc1ccc(Oc2ccc(Cl)cc2)cc1	16.5% (inactive)	
Nc1nc(Cl)nc2c1ncn2[C@@H]1O[C@H](CO)[C@@H](O)[C@@H]1F	0.435% [at 35.3 µM] (inactive)	
CCOc1cc(N)c(Cl)cc1C(=O)NCC1CN(Cc2ccc(F)cc2)CCO1 (stereo not given)	10.6% [at 35.3 µM] (inactive)	
CC(=O)OCC(=O)[C@H]1CC[C@H]2[C@@H]3CCC4=CC(=O)CC[C@]4(C)[C@H]3CC[C@]12C	-4.22% [at 35.3 µM] (inactive)	
Cc1cc(OI)c(C(C)C)cc1-c1cc(C(C)C)c(OI)cc1C	0.599% [at 35.3 µM] (inactive)	
